Data on 14 compounds can be found in PubChem BioAssay.

Activity calls are given as the source filed them.

One test has as its target Albumin (Bos taurus) (UniProt P02769). The test is described as follows: compounds binding labelled BSA control protein – biochemical, small-molecule microarray, Alexa647 label, 635/667 nm fluorescence, artefact control for SMM control protein annotation, profiling panel (AID 1118).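 Further: score merges 667 nm emission intensity and signal-to-noise per printed compound spot.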 To be noted: BSA-A647 binding, fluorescence 635 nm, higher = more signal.
The nature of test [1]: probe aXIP binding to arrayed compounds – biochemical, NeuroSMM set, 635/667 nm fluorescence, primary screen (AID 1119).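 Further: probe is the protein aXip251-270 applied at 1 µg/mL to compound-printed slides; binding of probe to printed compounds measured as 667 nm fluorescence plus signal to noise.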 To be noted: small-molecule microarray, higher = more signal, called active from +8 up or from −8 down.
Test [2] in a line: probe aNOTCH3 binding on compound microarray – biochemical, small-molecule microarray, 635/667 nm fluorescence, primary screen (AID 1120).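 Further: probe is a biotin-tagged antibody raised against NOTCH3 rather than NOTCH3 protein; score merges spot fluorescence near 667 nm with spot signal to noise.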 To be noted: higher = more signal.
The nature of test [3]: probe aNOTCH2 binding on compound microarray – biochemical, small-molecule microarray, 635/667 nm fluorescence, primary screen (AID 1121).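 Further: score merges feature fluorescence read at 667 nm with its signal to noise.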 The following applies: higher = more signal.
The target of test [4] is Carbonic anhydrase 2 (Homo sapiens) (UniProt P00918). The test is described as follows: compounds binding carbonic anhydrase 2 – biochemical, small-molecule microarray, Alexa647-labelled CAII, profiling panel (AID 1122). To be noted: CAII-A647 binding fluorescence, higher = more signal.
A short description of test [5]: COS7 lysate on small-molecule microarray, probe aHis, 635 nm (AID 1123).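 Further: z-score combines 667nm fluorescence intensity with signal-to-noise per printed compound spot.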 The following applies: COS7 cell lysate, fluorescence, higher = more signal.
Test [6] in a line: probe aLAP1 signal on lysate-treated microarray – cell lysate, small-molecule microarray, COS7 lysate, primary screen (AID 1124).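 Further: lysate comes from COS7 cells expressing LAP1 and is applied at 0.3 µg/mL; score merges spot fluorescence near 667 nm with signal-to-noise over triplicate slides.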 To be noted: probe aLAP1, fluorescence, higher = more signal.
The next test concerns Sam68 (KHDRBS1). Nature of the test: compounds binding KHDRBS1 protein – biochemical, small-molecule microarray, 635 nm fluorescence, primary screen (AID 1125).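 Further: score merges 667 nm channel intensity with signal to noise over triplicate slides.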 To be noted: higher = more signal.
In test [7] the test system is Chordin-like protein 2 (CHRDL2). The test is described as follows: compounds binding chordin-like 2 – biochemical, small-molecule microarray, 635 nm fluorescence, primary screen (AID 1126).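 Further: printed compound slides probed with Chrdl2 protein at 4 µg/mL for 1 h at 4 C; score merges 667 nm emission intensity with signal to noise over three replicate slides.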 The following applies: fluorescence 635 nm, higher = more signal.
Test [8] deals with Concanavalin-A (Canavalia ensiformis) (UniProt P02866). The test is described as follows: compounds binding concanavalin A lectin – biochemical, small-molecule microarray, Alexa647 label, 635 nm, artefact control for SMM control protein annotation, primary screen (AID 1127).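 Further: z combines 667 nm emission intensity with signal-to-noise across three replicate slides.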 To be noted: ConA-A647 binding fluorescence, higher = more signal.
Chain of Concanavalin-A (Canavalia ensiformis) (P02866 whole entry, looked up): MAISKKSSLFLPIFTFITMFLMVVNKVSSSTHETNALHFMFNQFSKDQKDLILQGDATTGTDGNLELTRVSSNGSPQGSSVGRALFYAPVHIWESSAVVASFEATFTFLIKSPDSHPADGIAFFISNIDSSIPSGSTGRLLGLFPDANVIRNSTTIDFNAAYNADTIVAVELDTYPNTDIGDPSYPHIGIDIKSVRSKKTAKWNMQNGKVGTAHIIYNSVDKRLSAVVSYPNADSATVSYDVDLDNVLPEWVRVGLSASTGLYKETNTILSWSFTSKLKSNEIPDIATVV

Chain of Albumin (Bos taurus) (P02769 whole entry, looked up): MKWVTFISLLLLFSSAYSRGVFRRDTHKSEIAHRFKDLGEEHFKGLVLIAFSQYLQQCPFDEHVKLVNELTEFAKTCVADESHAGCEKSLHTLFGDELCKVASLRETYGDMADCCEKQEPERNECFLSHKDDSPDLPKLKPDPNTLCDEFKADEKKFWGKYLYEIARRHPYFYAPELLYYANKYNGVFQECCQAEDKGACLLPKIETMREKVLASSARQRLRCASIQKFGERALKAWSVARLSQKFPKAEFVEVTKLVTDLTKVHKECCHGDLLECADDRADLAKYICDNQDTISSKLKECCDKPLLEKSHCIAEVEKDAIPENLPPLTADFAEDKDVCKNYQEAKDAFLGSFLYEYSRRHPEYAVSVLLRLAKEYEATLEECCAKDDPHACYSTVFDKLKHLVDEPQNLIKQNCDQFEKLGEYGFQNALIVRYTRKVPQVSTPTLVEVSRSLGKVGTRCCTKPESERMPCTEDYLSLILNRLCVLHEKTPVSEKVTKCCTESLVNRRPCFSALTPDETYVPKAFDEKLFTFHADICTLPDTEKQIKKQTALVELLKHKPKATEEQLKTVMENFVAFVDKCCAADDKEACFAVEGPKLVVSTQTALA

On to `COC(=O)[C@@]1(Cc2ccccc2)[C@H]2c3cc(C(=O)N4CCCC4)n(Cc4ccsc4Br)c3C[C@H]2CN1C(=O)c1ccccc1`, for which the composite z-score with Albumin (Bos taurus) is 0.842; in test [2], 0.485; in test [3], 0.244; in [4] it was 0.555; in test [5] it was 2.45; in test [6], -0.0293. Besides, the composite z-score in the test on Sam68 (KHDRBS1) is 1.33; in [7], -0.265; in test [8], 1.01. In addition, in test [1], the composite Z-score was -0.314 (inactive).

For the compound `CCOC(=O)C[C@H]1[C@H](OC(=O)c2ccc(-c3ccccc3)cc2)[C@@H](NC(=O)c2ccc3ccccc3c2)c2cc(OCCCO)ccc2N1C(=O)c1ccc2ccccc2n1`, the composite z-score with Albumin (Bos taurus) is 0.587; in [2], 0.178; in [3] it was 0.0278; in test [4], 0.137; in [5], 1.06; in test [6], -0.0403. Besides, the values for the composite z-score (in the test on Sam68 (KHDRBS1); in [7]; in [8]) were 1.04, -0.0835 and 0.954, respectively. The composite Z-score in test [1] is 0.152 (inactive).

Consider `O=C(O)[C@]1(Cc2ccccc2)N=C(c2ccc(OCCCO)cc2)O[C@@H]1c1ccccc1`, for which the composite z-score is 0.424 with Albumin (Bos taurus); -0.122 in test [2]; -0.14 in test [3]; 0.837 in test [4]; 0.689 in test [5]; -0.278 in [6]. For the same compound, the composite z-score with Sam68 (KHDRBS1) is -1.24; in test [7] it was -1.65; in test [8], 0.0277. The composite Z-score in [1] is -0.191 (inactive).

Take `CC1CC/C=C\[C@H]2OC34C=CCN(c5ccc6ccccc6c5)C(=O)[C@H]3N(C(CO)C(C)C)C(=O)[C@@H]4C2C(=O)O1` (stereo not given in full): the composite z-score with Albumin (Bos taurus) was 0.912; in [2] it was -0.125; in [3] it was -0.125; in test [4] it was 0.786; in test [5], 1.07; in test [6], 0.407. Besides, the figures for the composite z-score (with Sam68 (KHDRBS1); in test [7]; in test [8]) were 0.0645, -0.315 and 0.0601, respectively. The composite Z-score in test [1] is 0.142 (inactive).

As to `COc1ccc([Si](C)(C)[C@H]2[C@H](CCO)O[C@@]3(C(=O)N(Cc4cccc(N5CCCCC5=O)c4)c4ccccc43)[C@@H]2C)cc1`, the composite z-score in the test with Albumin (Bos taurus) is 0.378; in test [2], -0.0984; in test [3], -0.148; in [4], 0.394; in test [5], 1.31; in test [6], 0.264. For the same compound, the composite z-score is 1.15 in the test on Sam68 (KHDRBS1), 0.769 in test [7] and 1.1 in test [8]. For the same compound, the composite Z-score in [1] is 0.299 (inactive).

For `CC(C)C[C@@H]1NC(=O)[C@H]2C[C@@H](C(=O)NCCCCCC[N+](C)(C)C)[C@@H](c3cccc(OCCO)c3)N2C1=O`, the composite z-score was 0.107 in the test with Albumin (Bos taurus); -0.0967 in test [2]; -0.169 in test [3]; 0.377 in test [4]; 1.02 in test [5]; 0.384 in test [6]. Moreover, the figures for the composite z-score (in the test with Sam68 (KHDRBS1); in test [7]; in test [8]) were 0.374, 0.964 and 0.869, respectively. Moreover, the composite Z-score in [1] was 0.831 (inactive).

`Cc1ccc(S[C@]2(C(=O)NCCN3CCOCC3)CC(=O)N(Cc3ccccc3C(F)(F)F)[C@@H]2c2ccc(CO)cc2I)cc1`: the composite z-score with Albumin (Bos taurus) is 0.274; in test [2], -0.171; in test [3] it was -0.131; in [4], 0.371; in test [5], 0.702; in [6], 0.23. The composite z-score with Sam68 (KHDRBS1) is 0.397; in [7], -0.777; in [8], -0.278. The composite Z-score in [1] is 0.139 (inactive).

As to `C=C(/C(=C/C[C@@H](OC(=O)c1ccncc1)c1ccc(OCCO)cc1)c1cc(C(=O)OC)ccc1OC)C(C)C`, the composite z-score in the test with Albumin (Bos taurus) was 0.277; in test [2] it was 0.157; in test [3], -0.124; in test [4] it was 0.269; in [5] it was 1.06; in test [6], -0.017. Moreover, the composite z-score in the test with Sam68 (KHDRBS1) was 1.14; in [7], -0.0737; in test [8] it was 0.695. Moreover, the composite Z-score in test [1] is 0.443 (inactive).

Turning to `COCCOC(=O)N1C(=O)[C@@]2(c3cc(C#CC4(O)CCCCCC4)ccc31)[C@H](C(N)=O)[C@H]1C(=O)O[C@H](c3ccccc3)[C@H](c3ccccc3)N1[C@@H]2c1ccccc1OCCO`, the composite z-score with Albumin (Bos taurus) is 0.199; in test [2], -0.6; in test [3], -0.219; in test [4], 0.541; in [5], 2; in test [6], 0.591. Moreover, the composite z-score turned out to be 1.31 with Sam68 (KHDRBS1), 0.369 in [7] and 0.845 in test [8]. Further, the composite Z-score in test [1] is -0.526 (inactive).

Consider `C=CC[C@@]1(C(=O)O)N=C(c2ccc(OCCCO)cc2)O[C@@H]1c1ccccc1`, for which the composite z-score was 0.771 with Albumin (Bos taurus); -0.293 in test [2]; 0.247 in [3]; 0.527 in test [4]; 2.71 in test [5]; 0.724 in test [6]. Also, the composite z-score with Sam68 (KHDRBS1) is 0.732; in [7], -0.713; in test [8], -0.587. In addition, the composite Z-score in test [1] was 1.76 (inactive).

For `C[C@]1(C(=O)NCCN2CCOCC2)c2ccccc2C(=O)N(Cc2ccc(OC(F)(F)F)cc2)[C@H]1c1ccc(CO)cc1`, the composite z-score in the test with Albumin (Bos taurus) was 0.723; in test [2], -0.154; in test [3] it was -0.0966; in test [4] it was 0.627; in [5], 2.43; in test [6], 0.345. The composite z-score is 0.217 in the test with Sam68 (KHDRBS1), -1.15 in test [7] and 0.392 in test [8]. Besides, the composite Z-score in test [1] was 0.456 (inactive).

As for `CN(C)CCCNC(=O)[C@@]1(c2ccc([N+](=O)[O-])cc2)CC(=O)N(CC23CC4CC(CC(C4)C2)C3)[C@@H]1c1ccc(CO)cc1`, the composite z-score with Albumin (Bos taurus) came to 0.0561; in test [2], 0.683; in test [3] it was 0.094; in [4], 0.49; in [5], 3.43; in test [6], 0.82. Also, the composite z-score stood at 1.3 in the test on Sam68 (KHDRBS1), 1.07 in test [7] and 1.15 in [8]. Besides, in [1], the composite Z-score is -0.137 (inactive).

Consider `C=C(COC)/C(=C/C[C@@H](OC(=O)c1ccncc1)c1ccc(CO)o1)c1cnc2ccccc2c1`, for which the composite z-score was 0.516 in the test with Albumin (Bos taurus); 0.412 in test [2]; -0.14 in test [3]; 0.951 in test [4]; 0.831 in [5]; 0.589 in test [6]. For the same compound, the composite z-score in the test on Sam68 (KHDRBS1) was determined as 1.3; in test [7], 1.47; in test [8], 1.23. In test [1], the composite Z-score was 1.35 (inactive).

With `COC(=O)[C@@]1(Cc2ccc(F)cc2)[C@H]2c3cc(C(=O)N4CCCC4)n(CCc4c[nH]c5ccc(OC)cc45)c3C[C@H]2CN1C(=O)c1ccccc1`, the composite z-score in the test with Albumin (Bos taurus) was 0.871; in [2], 1.43; in test [3], 0.849; in test [4], 0.313; in test [5] it was 2.33; in test [6], -0.143. The values for the composite z-score (with Sam68 (KHDRBS1); in [7]; in [8]) were 0.929, -0.0865 and 1.09, respectively. The composite Z-score in test [1] is 0.298 (inactive).
